# Source: PubChem BioAssay (National Center for Advancing Translational Sciences (NCATS))
# Compounds with a hit are over-represented: about 19% of the library has one in this group of screens.
# Cycloheximide cs: Cycloheximide Counterscreen for Small Molecule Inhibitors of Shiga Toxin | cell reporter, cycloheximide protein synthesis inhibition counterscreen | max response, % | 12% of 300,000 active | AID 2314, 2010; in the data active means max response mostly above about 13%, no sharp cut-off; inactive means mostly below about 14%; further: read at 38.3 µM for the half of the compounds with a filed dose; 0% is about no effect
# SARS PLP yeast: qHTS of Yeast-based Assay for SARS-CoV PLP | S. cerevisiae expressing SARS-CoV PLpro, growth rescue | Potency, µM (doses to about 32.9 µM), for the others: at the highest dose activity, positive = growth rescue, most hits filed as activators | 0.19% of 330,000 active | AID 485353, 2010; calls by dose curve; further: potency means the concentration at half of the fitted maximal effect; 0% is about no effect; nearly all actives have a fitted effect of over 55% in size
# Shiga toxin inh: A qHTS for Small Molecule Inhibitors of Shiga Toxin | 9.2% of 290,000 active | Vero cells, Shiga toxin protein synthesis inhibition reporter | AID 2315, 2010 | inhibition, % at 38.7 µM; in the data active means inhibition mostly above about 28%, no sharp cut-off; inactive means mostly below about 43%; further: 0% is about no effect
# Pf growth 96h: Primary qHTS for delayed death inhibitors of the malarial parasite plastid, 96 hour incubation; Potency, µM (highest dose often 28.7 µM), for inactives: at the highest dose activity change, negative = inhibition, most hits filed as inhibitors; AID 504834, 2011; P. falciparum luciferase reporter growth, 96 h; 6.9% of 320,000 active; further: potency means the concentration at half of the fitted maximal effect; on the % scale 0 is the no-effect control and ±100 the full control effect
#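 96 h incubation, 37 C, 5% CO2, of luciferase-reporter P. falciparum-infected RBCs (2% hematocrit, 0.05% parasitemia final) with test compounds; endpoint luminescence.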
# Pf growth 48h: Primary qHTS for delayed death inhibitors of the malarial parasite plastid, 48 hour incubation; 5.9% of 310,000 active; P. falciparum luciferase growth in erythrocytes, 48 h; Potency, µM (doses to about 28.7 µM), without a hit: at the top dose activity change, negative = inhibition, actives largely listed as inhibitors; further: potency means the concentration at half of the fitted maximal effect; on the % scale 0 is the no-effect control and ±100 the full control effect
#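 First compound was added to culture medium, then infected red cells at 0.1% parasitemia and 2% hematocrit (final). After incubation at 37 C under 5% CO2, luciferase detection reagent was dispensed and light output recorded.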
# AMA1-RON2 inh: qHTS for Inhibitors of AMA1-RON; Towards Development of Antimalarial Drug Lead: Primary Screen | Plasmodium falciparum AMA1 (3D7) - RON2 peptide interaction | AlphaScreen AMA1-biotinylated RON2 peptide binding | Potency, µM (titrated, usually from 58.2 µM), for inactives: top-dose activity change, negative = inhibition, actives largely listed as inhibitors | 0.2% of 360,000 active | AID 720542, 2013;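 further: potency means the concentration at half of the fitted maximal effect; 0% = vehicle wells and -100% = peptide control; nearly all actives have a fitted effect of over 45% in size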
#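 AMA1 (3D7) with his tag at 25 nM final met compounds first, then biotinylated RON2 peptide at 25 nM; detection used donor plus acceptor beads, 10 µg/mL apiece, read by AlphaScreen after 30 min at room temperature.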
# * marks the source's active call; other numbers are inactive results; i = inactive; ? = inconclusive; / = no result shown; [ ] = another dose, or the depositor's remark. Unless noted, the call rests on the fitted dose curve; in most records, active means well fitted curve in the direction sought with a large enough effect; inconclusive means small, poorly fitted or top-dose-only effect, or another doubt; inactive means no such curve, though single readings can be large; an effect the other way counts as inactive or inconclusive.
SMILES,Cycloheximide cs,SARS PLP yeast,Shiga toxin inh,Pf growth 96h,Pf growth 48h,AMA1-RON2 inh
NC(N)=Nc1nc2cc([N+](=O)[O-])ccc2o1,15.5*,-1.8%,27.2,38.7%,10.2%,13.9%
CCN1C(=O)[C@H]2[C@@H](c3ccc(-c4ccc(Cl)c(Cl)c4)cc3)N[C@@](C)(C(=O)OC)[C@H]2C1=O,/,-8.6%,/,?,?,2.4%
CCOc1ccc(CCNC(=O)CCc2c(C)nc3ncnn3c2C)cc1OCC,12.0,-14.9%,-7.9,5.86µM*,?,-5.5%
Nc1ccc(Br)cc1-c1nc2ccccc2[nH]c1=O,20.4,0.7%,75.0*,1.5%,31.8%,9.0%
Cc1cccnc1NC(=O)CNC(=O)c1sc2ccccc2c1Cl,/,13.2%,/,45.2%,76.9%,5.6%
O=c1ccc(-c2ccccc2)nn1Cc1ccc(F)cc1,9.8,-1.0%,23.0,?,8.3%,7.1%
Cc1nc2ccccc2c(=O)n1/N=C/c1ccc(C(C)C)cc1,21.6*,-3.1%,37.6*,50.5%,41.6%,3.6%
N#Cc1nc(-c2ccccc2F)oc1NCCc1ccccc1,41.0*,-9.5%,36.9,-0.7%,37.5%,?
CC(C)Nc1nc(-c2ccccc2)nc(-n2ccnc2)n1,12.6,-12.6%,20.7,3.3%,2.33µM*,20.4%
Cc1cccc(N2CCN(CCNC(=O)c3cc4c(s3)CS(=O)(=O)C4)CC2)c1C,11.2,-8.7%,-9.6,/,/,-1.0%
O=C(CN(c1ccccc1)S(=O)(=O)c1ccc(F)cc1)NCc1cccs1,/,-3.4%,/,?,?,-1.2%
Cc1cc(C)n(Cc2cccc(C(=O)N/N=C/c3ccncc3)c2)n1,18.2,-5.5%,-12.5,0.7%,-5.8%,28.8%
C=CCn1c(Cc2c(C)[nH]c3ccccc23)nnc1SCC(=O)NCc1ccc(F)cc1,-2.0,4.1%,-3.0,0.262µM*,8.28µM*,-3.5%
COc1cc(C2c3c(-c4cc(Cl)c(C)cc4O)n[nH]c3C(=O)N2Cc2cccnc2)ccc1O (stereo not drawn),1.9,-2.5%,-9.6,/,8.28µM*,116.8%
Cc1ccc(NC(=S)NNc2ncc(C(F)(F)F)cc2Cl)c(C)c1,-3.1,8.9%,-5.6,?,/,95.5%
O=C(NCCSc1ccccc1)c1ccccc1,31.2*,-7.2%,114.3*,/,165.4%,8.7%
COc1ccc(CNC(=O)N2[C@H]3CC[C@@H]2C=C(c2ccc(F)cc2OCc2ccccc2)C3)cc1OC,/,/,/,/,/,12.5%
COc1ccc(Cn2c(CCC(=O)Nc3ccc(C)cc3)nc3cccnc32)cc1,-3.9,-4.1%,-13.9,10.4µM*,/,-2.3%
COc1ccc(OC)c(NC(=O)c2cccc(NC(=O)c3ccco3)c2)c1,/,/,/,/,/,-14.2%
Cc1ccc(S(=O)(=O)N2CCCC2C(=O)Nc2ccc(O)cc2)cc1 (stereo not drawn),-5.4,-18.8%,-7.6,5.22µM*,-21.3%,-3.3%
COc1cc(Cl)c(C)cc1NC(=O)c1cc(S(=O)(=O)N(C)C)ccc1N1CCCC1,-2.2,-17.3%,-8.6,2.33µM*,4.65µM*,-10.0%[11.6 µM]
Cc1ccc(NC(=O)COc2ccc(C(=O)NCCc3ccccc3)cc2)cc1,/,/,/,/,/,-9.7%
O=C(Cc1c(Cl)cccc1Cl)OCc1ccccn1,24.8*,-15.5%,59.3*,?,?,-22.2%
COc1cc(C(=O)Nc2cc(C)ccn2)ccc1OCC(=O)N1CCOCC1,41.6*,-1.2%,50.9*,63.5%,46.6%,8.7%
CCCCNC(=S)Nc1ccc([N+](=O)[O-])cc1,10.7,-71.8%,60.0,4.7%,?,6.9%
SMILES,Cycloheximide cs,SARS PLP yeast,Shiga toxin inh,Pf growth 96h,Pf growth 48h,AMA1-RON2 inh
O=C(COCc1cc(-c2ccc3c(c2)OCO3)on1)N1CCCCC1,68.2*,-2.0%,75.8*,45.8%,7.4%,-0.8%
C#CCCOC(=O)N1C2=NC(C(=O)OC)=C(C(=O)OC)[C@@H]3N(C)c4ccccc4[C@]23C[C@H]1CO,/,/,/,/,/,1.6%
COC(=O)CCC(=O)c1oc2ccccc2c1N,42.3*,-1.8%,89.1*,?,84.6%,?
Cc1ccc(/C=C2\SC(=S)N(CCC(=O)NNS(=O)(=O)c3ccccc3)C2=O)cc1,2.0,-1.1%,4.4,48.2%,15.6%,-7.4%
CCCC[n+]1ccn(C2=C([O-])c3ccccc3C(=O)/C2=N\S(=O)(=O)c2ccccc2)c1,-2.2,-0.4%,-3.9,8.28µM*,1.85µM*,1.8%
Cn1c2c(c(=O)n(C)c1=O)C1c3cc(Cl)ccc3OCC1CO2 (stereo not drawn),-2.4,2.0%,-9.0,/,-3.9%,-1.9%
COc1ccc(Cl)cc1NC(=O)Cn1c(NCCO)nc2ccccc21,1.5,-1.2%,-16.3,0.1%,15.4%,1.9%
Cc1c(NS(=O)(=O)c2ccc(NCCN3CCOCC3)c([N+](=O)[O-])c2)c(=O)n(-c2ccccc2)n1C,4.4,-0.3%,20.4,-2.1%,0.0%,-17.2%
O=C(Nc1ccccc1-c1nc2ccccc2s1)c1ccc(Br)o1,1.9,-10.3%,-4.8,-20.8%,/,-6.6%
CCc1sc(C(=O)NCCCn2ccnc2)cc1Br,3.8,/,/,?,-79.2%,-1.9%
COc1ccc(/C(O)=C2/C(=O)C(=O)N(c3ccccn3)C2c2ccc(F)cc2)cc1 (stereo not drawn),-0.5,-1.0%,16.0,6.57µM*,-12.1%,-5.9%
CCOc1ccc(Cn2nnc(C(=O)NCCc3ccccc3)c2N)cc1,-2.2,1.9%,-0.8,?,/,0.0%
CN1CCN(c2cccc3c2C(=O)c2ccccc2C3=O)CC1,36.5*,-18.0%,47.2*,-9.6%,?,-20.3%
Cc1ccc(C(CNC(=O)C(=O)Nc2ccc3c(c2)OCCO3)N2CCN(C)CC2)cc1 (stereo not drawn),/,/,/,-0.8%,7.38µM*,5.2%
CCN(CC)CCN(C(=O)Cn1nnc(-c2ccc(C)o2)n1)C(C(=O)NC(C)(C)C)c1cccs1 (stereo not drawn),-3.9,0.2%,-3.2,?,?,-2.8%
COc1ccc(C(=O)Nc2cccc(NC(=O)c3cccs3)c2)cc1OC,20.4*,0.0%,23.4*,-17.8%,-18.5%,0.3%
CCOc1ccc(CNCCCSc2ncccn2)cc1,-1.0,-2.0%,-7.7,10.4µM*,-14.9%,8.6%
O=C(Nc1cc(Br)ccc1O)c1cc(-c2cccs2)on1,21.6*,-2.2%,78.5*,75.5%,?,-19.2%
O=C(C[n+]1cccc(CNC(=O)c2ccc(OC(F)F)cc2)c1)Nc1cccc(C(F)(F)F)c1,-2.0,-13.0%,7.7,?,5.22µM*,-8.1%[11.6 µM]
O=C(CNC(=O)c1ccco1)N=Nc1c(O)[nH]c2ccc(Br)cc12,-1.9,-1.4%,-6.1,21.8%,27.3%,-15.2%
COc1ccc(NC(=O)CSc2ccccn2)cc1,49.3*,-13.3%,61.6*,?,130.5%,-7.4%
O=C(c1ccc2ccccc2c1)N1CCOCC1,/,1.8%,/,18.4%,-13.7%,-2.3%
O=C1C=CC(=O)N1N(c1ccccc1)c1ccccc1,-3.3,-60.4%,1.1,26.1%,-10.0%,?
COc1ccccc1C1=NOC(C)(c2nnc(Cc3ccccc3)o2)C1 (stereo not drawn),/,0.3%,/,18.4%,?,22.6%
